In PubChem BioAssay AID1026 (Columbia University Molecular Screening Center, 2008):

Each compound was assayed against Bifunctional epoxide hydrolase 2 (Homo sapiens) (UniProt P34913) (assay: sEH inhibitor concentration-response potency, dose response, biochemical, human sEH, fluorescence, Infinite200 (AID 1026)). Details: recombinant human sEH, fluorogenic substrate, at 0.2 µM, stronger effect = higher value; call rule not given here.
Sequence of Bifunctional epoxide hydrolase 2 (Homo sapiens) (P34913 whole entry, looked up): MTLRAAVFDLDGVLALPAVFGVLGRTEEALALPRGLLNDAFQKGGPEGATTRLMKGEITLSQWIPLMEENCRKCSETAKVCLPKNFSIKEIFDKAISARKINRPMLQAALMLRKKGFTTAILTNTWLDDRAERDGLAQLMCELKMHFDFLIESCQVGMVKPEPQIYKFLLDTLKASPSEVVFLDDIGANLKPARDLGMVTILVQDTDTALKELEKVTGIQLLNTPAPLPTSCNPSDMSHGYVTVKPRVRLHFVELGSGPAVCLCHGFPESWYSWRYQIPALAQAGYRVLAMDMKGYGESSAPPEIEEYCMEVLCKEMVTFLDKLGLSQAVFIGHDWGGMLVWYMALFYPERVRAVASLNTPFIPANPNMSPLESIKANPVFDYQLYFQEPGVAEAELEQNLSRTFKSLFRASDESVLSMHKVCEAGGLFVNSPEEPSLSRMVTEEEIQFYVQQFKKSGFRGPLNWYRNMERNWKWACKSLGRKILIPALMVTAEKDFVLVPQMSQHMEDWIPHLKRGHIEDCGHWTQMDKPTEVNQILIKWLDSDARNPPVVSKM

inhibition, inactive:
O=C(Nc1ccc(F)c(F)c1)NC1CCCCC1 55.5%
CCc1ccc(/C=N/NC(=O)c2ccc(OC3CCCC3)cc2)s1 65.8%
COC(=O)[C@@H](NC(=O)NCc1ccccc1Cl)C(C)C 61.5%
CCN(CCNC(=O)C1CCN(Cc2nc(-c3ccc(Cl)cc3)oc2C)CC1)c1ccccc1 36.3%
CCc1c(C)nc2ncnn2c1N1CCC(C(=O)NCc2ccc3c(c2)OCO3)CC1 41%
O=C(Nc1ccc2c(c1)OCCO2)NC1CCCCC1 52.7%
O=C(/C=C/c1cc2c(cc1Br)OCO2)NCc1ccc(Cl)cc1 60.5%
COc1ccccc1NS(=O)(=O)c1cccc(C(=O)N/N=C(\C)c2ccc(-n3ccnc3)cc2)c1 46.4%
O=C(NCCC1=CCCCC1)c1ccc2c(c1)N(Cc1ccccc1)C(=O)CS2 52.3%
Cn1c(C(=O)N2CCCC(C(=O)NCCCSC3CCCCC3)C2)cc2sccc21 (stereo not given) 49.4%
Cc1cc2nc(-c3ccc(SCC(=O)N4CCN(C(=O)c5ccco5)CC4)nc3)[nH]c2cc1C 48%
CC(Cc1cccs1)NC(=O)Nc1cccc(Cl)c1 (stereo not given) 51.7%
O=C(NCc1ccc2c(c1)OCO2)C1CCN(Cc2cnn(-c3ccccc3)c2-n2cccc2)CC1 57.2%
O=C(Nc1cnn(Cc2ccccc2)c1)NC12CC3CC(CC(C3)C1)C2 59.3%
O=C(Nc1cccc2ccccc12)c1ccc(OC(=S)N2CCOCC2)cc1 68.8%
O=C(Nc1cccc(C(F)(F)F)c1)N1CCC(c2nc(-c3ccc(F)cc3)no2)CC1 68.4%
NNC(=O)c1cccc(COc2cccc(Br)c2)c1 37.1%
COc1cccc(CNC(=O)C2CCC(CNS(=O)(=O)c3cccc4nsnc34)CC2)c1 (stereo not given) 50.1%
O=C(Nc1cccc(C(F)(F)F)c1)NC1CCCCC1 66.5%
O=C(N/N=C\c1ccc(Cl)s1)c1cccs1 74%
O=C(Nc1ccccc1)Nc1ccc(S(=O)(=O)N2CCCCC2)cc1 72.3%
CCCCNC(=O)CSc1nc2ccc(NC(=O)CSc3nnc(COc4ccccc4C)n3C)cc2s1 58.5%
O=C(NCCSCc1ccco1)Nc1cccc(Cl)c1 46.2%
O=C(NCCc1c[nH]c2ccccc12)C1CCC(Cn2c(=S)[nH]c3ccccc3c2=O)CC1 (stereo not given) 72.7%
O=C(NC1CCCCCCC1)C1CCN(S(=O)(=O)N2CCC3(CC2)OCCO3)CC1 49.5%
